This note sets out measurements from PubChem BioAssay (NCATS).

Values joined by “and” are separate entries in the source; they are usually repeats but may differ in a detail not shown here. Equal values may be shown once. Inconclusive results are not listed. The source holds several records for some structures; these can differ, active in one and inactive in another. Active and inactive are the calls of the source. Calls come from the whole dose curve; as a rule, active = well fitted curve in the direction sought with a large enough effect; inconclusive = small, poorly fitted or top-dose-only effect, or another doubt; inactive = no such curve, though single readings can be large; an effect the other way counts as inactive or inconclusive.

Assay [1] in a line: qHTS assay for measurement of the activity of small molecule inhibitors on Zika virus induced Caspase-3 activity in human iPSC derived neural progenitor cells (hNPCs) (AID 1224857). Note: nearly all actives have a fitted effect of over 65% in size. Note: potency is the fitted concentration of half-maximal effect. The method, boiled down: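 After overnight (16–20 h) culture at 350 cells/well, hNPCs get compound, then ZIKV 2 FFU/cell one hour later. Six hours on, Caspase-Glo 3/7 is added and luminescence measured.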
In general terms: In qHTS, concentration-response curves come from the screen itself.

The nature of assay [2]: qHTS assay for measurement of the activity of small molecule inhibitors on Zika virus induced Caspase-3 activity in human astrocytoma cells (AID 1224859). Summed up:
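Inhibition of Zika-induced caspase-3/7 activity: SNB-19 cells, 1 h compound pretreatment, ZIKV 2 FFU/cell for 6 h at 37 C, Caspase-Glo luminescence read-out.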

The nature of assay [3]: qHTS Screen of the MIPE 4.0 Collection Against Ewings Sarcoma (RDES) (AID 1259252). Note: nearly all actives have a fitted effect of over 35% in size. Note: potency is the fitted concentration of half-maximal effect. The method, boiled down: (§1)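 Measured: ATP luminescence (CellTiter-Glo) 10 min after reagent addition, following 48 h drug treatment. Relative luciferase units converted to percent activity, with no-cell wells as full and DMSO wells as zero inhibition.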
A short description of assay [4]: qHTS Screen of the MIPE 4.0 Collection Against Ewings Sarcoma (TC71) (AID 1259253). Note: nearly all actives have a fitted effect of over 40% in size. Note: potency is the fitted concentration of half-maximal effect. The method, boiled down: as §1
The nature of assay [5]: qHTS Screen of the MIPE 4.0 Collection Against Ewings Sarcoma (EW8) (AID 1259255). Note: nearly all actives have a fitted effect of over 35% in size. Note: potency is the fitted concentration of half-maximal effect. The method, boiled down: as §1
Assay [6] in a line: qHTS Screen of the MIPE 4.0 Collection Against Ewings Sarcoma (TC32) (AID 1259256). Note: nearly all actives have a fitted effect of over 45% in size. Note: potency is the fitted concentration of half-maximal effect. Summed up:
as §1

Assay [7] in a line: Identifying Small Molecule Inhibitors of Pancreatic Cancer Stem Cells (A2780, Spheroid) (AID 1259357).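 Note: compound exposure lasted 48 h before the ATP luminescence read.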 Note: potency is the fitted concentration of half-maximal effect. The following applies: Potency: A2780 spheroid viability. Summed up:
(§2)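 Monolayer and spheroid cultures are compared. Spheroids form over 14 days in stem cell medium on hydrogel-coated low-attachment plates, then are exposed to compound for 48 h before CellTiter-Glo luminescence.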

The nature of assay [8]: P-glycoprotein substrates identified in KB-3-1 adenocarcinoma cell line, qHTS therapeutic library screen (AID 1346986). Note: nearly all actives have a fitted effect of over 60% in size.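 Note: potency is the fitted concentration of half-maximal effect; potency is for cytotoxicity meaning loss of cell viability.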 The method, boiled down: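 Resistance attributable to P-gp was assessed by comparing AC50 in KB-8-5-11 with parental KB-3-1 and by tariquidar reversal. Cells were exposed 72 h and viability read by CellTiter-Glo.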
The nature of assay [9]: P-glycoprotein substrates identified in KB-8-5-11 adenocarcinoma cell line, qHTS therapeutic library screen (AID 1346987). Note: nearly all actives have a fitted effect of over 65% in size. Note: potency is the fitted concentration of half-maximal effect. Summed up: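 Steps: plate 500 KB-8-5-11 cells/well in DMEM + 10% FCS (colchicine removed); pin compounds in dose-response; incubate 72 h, 37 degree C, 5% CO2; add CellTiter-Glo, 5 min; read luminescence.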
The nature of assay [10]: NS1 protein of Zika virus - qHTS assay to identify small molecule inhibitors in human HEK 293 cells (AID 1347053). Note: nearly all actives have a fitted effect of over 55% in size. Note: potency is the fitted concentration of half-maximal effect. Summed up:
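HEK 293; 20 h pre-culture, 37 C/5% CO2; cpd 1 h pre-infection; ZIKV MR766, MOI = 0.5, 24 h, 37 C; TR-FRET NS1 readout (two anti-NS1 Abs); norm. to no-virus vs infected.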

Assay [11] in a line: qHTS assay to identify small molecule inhibitors of chordoma cells - UCH-1 (AID 1259355). Note: nearly all actives have a fitted effect of over 55% in size. Note: potency is the fitted concentration of half-maximal effect; series mostly up to about 46 µM. Summed up:
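Luminescent ATP read-out (CellTiter-Glo, 30min at room temperature) measured viability of UCH-1 cells exposed for 48hr to test drugs at 15 concentrations, co-dosed with a five-agent combination of auranofin, camptothecin, doxorubicin, rubitecan and topotecan.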

Assay [12] is described as follows: qHTS assay to identify small molecule inhibitors of chordoma cells - UCH-2 (AID 1259356). Note: series mostly up to about 46 µM.
Assay [13] is described as follows: Identifying Small Molecule Inhibitors of Pancreatic Cancer Stem Cells (Panc1, Spheroid) (AID 1259359).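 Note: potency is the fitted concentration of half-maximal effect; compound exposure lasted 48 h before reading.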 Summed up:
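Adherent (2D) versus sphere (3D) formats; spheres generated 14 d in SCM beforehand. Compound transferred by pin tool after 4 h, 48 h incubation, CellTiter-Glo endpoint.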

A short description of assay [14]: Identifying Small Molecule Inhibitors of Pancreatic Cancer Stem Cells (SN12C, Spheroid) (AID 1259360). Note: potency is the fitted concentration of half-maximal effect. As to conditions: Potency: SN12C spheroid viability. The method, boiled down: as §2
The nature of assay [15]: Identifying Small Molecule Inhibitors of Pancreatic Cancer Stem Cells (Panc1, Adherent) (AID 1259362). Note: potency is the fitted concentration of half-maximal effect. As to conditions: Potency: viability. Summed up:
(§3)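 After a 4 h attachment period, compounds were pinned into wells and cultures held 48 h under standard incubator conditions. Viability was then measured as CellTiter-Glo luminescence following 10 min at room temperature.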

Assay [16] can be described thus: Identifying Small Molecule Inhibitors of Pancreatic Cancer Stem Cells (SN12C, Adherent) (AID 1259358).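 Note: potency is the fitted concentration of half-maximal effect; cell survival measured after 48 h of compound exposure.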 Summed up: as §3
Assay [17] can be described thus: Identifying Small Molecule Inhibitors of Pancreatic Cancer Stem Cells (A278, Adherent) (AID 1259361).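 Note: viability read after 48 h compound exposure; nearly all actives have a fitted effect of over 35% in size.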 Summed up: as §3

As to `Cc1cc(Nc2cc(NC(=O)c3c(Cl)cccc3Cl)ccn2)nc(N)n1`, the Potency result in assay [1] and in [2] was “inactive” each time. Besides, the Potency is 332 nM (active) in [3]; 148 nM (active) in assay [4]; 187 nM (active) in assay [5]; 264 nM (active) in assay [6]; 20900 nM (active) in assay [7]; 326 nM (active) in assay [8]. The Potency in [9] is 935 nM (active) and 1.16 µM (active); in assay [10], 2350 nM (active).
For `COc1cc(C(=O)NS(=O)(=O)c2ccccc2C)ccc1Cc1cn(C)c2ccc(NC(=O)OC3CCCC3)cc12`, the Potency entry in [1], in [2], in assay [11], in [9] and in assay [10] was “inactive” throughout. The Potency is 23500 nM (active) in [3], 23500 nM (active) in [4], 16600 nM (active) in [5] and 18700 nM (active) in assay [6]. The compound was classed as inactive in assay [12].
For `O=C(Nc1cc(C(F)(F)F)cc(C(F)(F)F)c1)c1cc(Cl)ccc1O`, the Potency entry in assay [1] and in assay [2] was “inactive” throughout. The Potency in assay [3] is 1180 nM (active); in assay [4] it was 1050 nM (active); in assay [5], 2350 nM (active); in [6], 1180 nM (active); in [7] it was 526 nM (active); in assay [13], 372 nM (active). Besides, the Potency is 833 nM (active) in [14]; 33.2 nM (active) in assay [15]; 187 nM (active) and 820 nM (active) in [9]; 2640 nM (active) in [10].
Turning to `c1ccc2c(CCNc3ccc(Nc4ccncc4)cc3)c[nH]c2c1`, the Potency entry in assay [1], in [2] and in [7] was “inactive” throughout. Further, the Potency in assay [3] was 16600 nM (active); in assay [4], 14800 nM (active); in assay [5], 5260 nM (active); in assay [6], 5260 nM (active); in assay [16], 18700 nM (active); in assay [14] it was 23500 nM (active). Besides, the Potency in assay [10] is 8330 nM (active). For the same compound, the IC50 (viability decrease) in assay [17] was 16600 nM (active).
For the compound `CC[C@H]1CN2CCc3cc(OC)c(OC)cc3[C@H]2C[C@@H]1C[C@@H]1NCCc2cc(OC)c(OC)cc21`, the Potency result in assay [1] and in [2] was “inactive” in each case. For the same compound, the Potency in assay [3] is 93.5 nM (active); in [4] it was 59 nM (active); in assay [5], 66.2 nM (active); in assay [6] it was 74.3 nM (active); in assay [9], 1.18 µM (active); in assay [10] it was 118 nM (active). Moreover, the result in assay [12] was inactive.
As for `COC(=O)C[C@](O)(CCCC(C)(C)O)C(=O)O[C@@H]1C(OC)=C[C@]23CCCN2CCc2cc4c(cc2[C@H]13)OCO4`, the Potency entry in assay [1], in [2], in assay [3], in assay [4], in assay [5] and in [6] was “inactive” throughout. The Potency result in [10] was “inactive”. For the same compound, the Potency in assay [11] was 199 nM (active); in assay [9] it was 8.2 µM (active). The call in [12] was inactive.
Consider `COC(=O)C1=C(C)NC(C)=C(C(=O)OCCN2CCN(C(c3ccccc3)c3ccccc3)CC2)C1c1cccc([N+](=O)[O-])c1` (centres undefined), for which the Potency result in assay [1], in [2], in assay [3], in [4], in [5] and in assay [6] was “inactive” throughout. In assay [12], the outcome was inactive. For the same compound, the Potency in assay [9] was 20.6 µM (active) and inactive.
Turning to `C[C@@]12O[C@@H](C[C@]1(O)CO)n1c3ccccc3c3c4c(c5c6ccccc6n2c5c31)CNC4=O`, the Potency entry in [1] and in assay [2] was “inactive” in each case. Besides, the Potency was 1180 nM (active) in assay [3]; 590 nM (active) in [4]; 296 nM (active) in assay [5]; 332 nM (active) in assay [6]; 23500 nM (active) in assay [7]; 23500 nM (active) in assay [14]. Further, the Potency in [8] is 206 nM (active); in assay [9], 2.35 µM (active) and 1.46 µM (active); in assay [10] it was 2640 nM (active). Moreover, in assay [17], the IC50 (viability decrease) is 1660 nM (active).
For `C=CC(=O)Nc1cc2c(Nc3ccc(F)c(Cl)c3)ncnc2cc1OCCCN1CCOCC1`, the Potency entry in [1], in [2] and in assay [8] was “inactive” in each case. Also, the Potency in assay [3] was 20900 nM (active); in [4] it was 14800 nM (active); in [5], 16600 nM (active); in assay [6] it was 14800 nM (active); in [7], 23500 nM (active); in [16], 23500 nM (active). Moreover, the values for the Potency in [14] and in assay [9] were 20900 nM (active) and 18.4 µM (active), respectively. Also, in assay [17], the IC50 (viability decrease) is 16600 nM (active).
For `CC1=C(CO)C(=O)O[C@@H]([C@@H](C)[C@H]2CC[C@H]3[C@@H]4C[C@H]5O[C@]56[C@@H](O)C=CC(=O)[C@]6(C)[C@@H]4CC[C@]23C)C1`, the Potency in [1] is 9350 nM (active); in assay [3], 526 nM (active); in assay [4], 526 nM (active); in [5] it was 264 nM (active); in [6], 209 nM (active); in assay [7] it was 935 nM (active). For the same compound, the Potency in [16] was 5260 nM (active); in assay [13] it was 1050 nM (active); in assay [14], 1660 nM (active); in assay [15], 2960 nM (active); in [9], 1.18 µM (active); in [10], 1480 nM (active). Besides, in [2], the Potency result was “inactive”. The IC50 (viability decrease) in [17] was 662 nM (active).
As to `COc1cccc2nc(-c3cccs3)nc(NN3C(=O)C=C(C)C3=O)c12`, the Potency result in assay [1] and in [2] was “inactive” each time. Also, the Potency in assay [3] was 2960 nM (active); in assay [4] it was 743 nM (active); in [5], 469 nM (active); in assay [6], 1870 nM (active); in assay [7] it was 662 nM (active); in assay [14], 20900 nM (active). The Potency is 16600 nM (active) in [15]; 469 nM (active) and 1.64 µM (active) in assay [9]; 3720 nM (active) in assay [10]. The IC50 (viability decrease) in [17] was 469 nM (active).
`Cc1ccc(C(=O)Nc2ccc(CN3CCN(C)CC3)c(C(F)(F)F)c2)cc1C#Cc1cnc2cccnn12`: the Potency entry in assay [1] and in [2] was “inactive” in each case. Besides, the Potency in assay [3] is 5260 nM (active); in [4] it was 4690 nM (active); in assay [5], 5900 nM (active); in assay [6], 5900 nM (active); in [7] it was 14800 nM (active); in assay [16], 16600 nM (active). Also, the Potency in [14] was 23500 nM (active); in assay [15], 23500 nM (active); in assay [9], 2.09 µM (active) and 3.66 µM (active); in assay [10] it was 11800 nM (active). Moreover, the IC50 (viability decrease) in [17] is 5260 nM (active).
Regarding `Nc1cc(C(F)(F)F)c(-c2cc(N3CCOCC3)nc(N3CCOCC3)n2)cn1`, the Potency entry in assay [1] and in assay [2] was “inactive” in each case. Moreover, the Potency was 372 nM (active) in [3]; 1050 nM (active) in assay [4]; 590 nM (active) in assay [5]; 264 nM (active) in assay [6]; 1480 nM (active) in assay [7]; 833 nM (active) in assay [13]. Further, the Potency in assay [15] is 1870 nM (active); in assay [9], 469 nM (active) and 1.16 µM (active). For the same compound, the IC50 (viability decrease) in [17] was 662 nM (active).
